Assay results from PMC7826789 (International Journal of Molecular Sciences, 2021).

Experiments:
Details in all cases: Compound Concentration (nM):1000
PLK3 = system: PLK3
PLK4 = system: PLK4
PRKCD = system: PRKCD
PRKCE = system: PRKCE
PRKCH = system: PRKCH
PRKCI = system: PRKCI
PRKCQ = system: PRKCQ
PRKD1 = system: PRKD1
PRKD2 = system: PRKD2
PRKD3 = system: PRKD3
PRKG1 = system: PRKG1
PRKG2 = system: PRKG2
PRKR = system: T1, PRKR
T1 construct: gene EIF2AK2

PRKX = system: PRKX
PRP4 = system: T2, PRP4
T2 construct: gene PRPF4B

PYK2 = system: T3, PYK2
T3 construct: gene PTK2B

QSK = system: T4, QSK
T4 construct: gene KIAA0999

RAF1 = system: RAF1
RET(M918T) = system: RET(M918T)
RET(V804L) = system: RET(V804L)
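Further: KINOMEscan scanMAX binding as percent activity remaining versus control; lower means stronger binding.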

| Structure (SMILES) | Percent Control (PLK3) [%] | Percent Control (PLK4) [%] | Percent Control (PRKCD) [%] | Percent Control (PRKCE) [%] | Percent Control (PRKCH) [%] | Percent Control (PRKCI) [%] | Percent Control (PRKCQ) [%] | Percent Control (PRKD1) [%] | Percent Control (PRKD2) [%] | Percent Control (PRKD3) [%] | Percent Control (PRKG1) [%] | Percent Control (PRKG2) [%] | Percent Control (PRKR) [%] | Percent Control (PRKX) [%] | Percent Control (PRP4) [%] | Percent Control (PYK2) [%] | Percent Control (QSK) [%] | Percent Control (RAF1) [%] | Percent Control (RET(M918T)) [%] | Percent Control (RET(V804L)) [%] |
| --- | --- | --- | --- | --- | --- | --- | --- | --- | --- | --- | --- | --- | --- | --- | --- | --- | --- | --- | --- | --- |
| CN1CCN(C(=O)c2ccc(NC(=O)Nc3ccc(N(C)c4ccnc(Nc5ccc(CS(C)(=O)=O)cc5)n4)cc3)cc2)CC1.Cl [GW830263A] | 100 | 2.7 | 100 | 99 | 100 | 74 | 51 | 100 | 100 | 100 | 100 | 100 | 100 | 100 | 88 | 20 | 86 | 90 | 0.2 | 5.5 |
| CC1=C(C(=O)Nc2ccc3[nH]ncc3c2)C(c2ccc3ccccc3c2)CC(=O)N1 (stereo not shown) [GSK270822A] | 82 | 88 | 100 | 100 | 100 | 80 | 82 | 100 | 100 | 22 | 48 | 29 | 89 | 22 | 62 | 77 | 91 | 87 | 34 | 46 |
| NS(=O)(=O)c1ccc(Nc2ncc(-c3ccccc3)o2)cc1 [GW572399X] | 86 | 100 | 100 | 100 | 100 | 100 | 100 | 100 | 100 | 61 | 96 | 100 | 55 | 100 | 100 | 100 | 100 | 100 | 100 | 100 |
| O=C(Nc1n[nH]c2nc(-c3ccc(O)cc3)c(Br)cc12)C1CC1 [SB-725317] | 88 | 82 | 45 | 46 | 78 | 90 | 58 | 100 | 100 | 99 | 100 | 97 | 59 | 100 | 100 | 100 | 100 | 46 | 100 | 100 |
| COc1ccc2[nH]c3c4[nH]c5ccc(OC)cc5c4c4c(c3c2c1)C(=O)NC4=O [GW296115X] | 88 | 1.4 | 93 | 75 | 35 | 63 | 44 | 68 | 62 | 75 | 74 | 0.9 | 100 | 23 | 97 | 68 | 56 | 100 | 21 | 4.2 |
| NS(=O)(=O)c1ccc(N/N=C2\C(=O)Nc3ccc(C(=O)NCCc4c[nH]cn4)cc32)cc1 [GW300660X] | 76 | 81 | 100 | 98 | 100 | 90 | 100 | 100 | 100 | 85 | 62 | 49 | 87 | 100 | 100 | 100 | 89 | 100 | 100 | 100 |
| C/C(Nc1ccc(S(N)(=O)=O)cc1)=C1/C(=O)Nc2ccccc21 [GW335962X] | 83 | 74 | 95 | 96 | 100 | 100 | 81 | 100 | 100 | 86 | 90 | 94 | 63 | 87 | 100 | 99 | 97 | 83 | 92 | 98 |
| COc1cc(N2CCN(C(C)C)CC2)ccc1Nc1nc(Nc2ccc(F)cc2C(=O)NC[C@@H](O)CO)c2cc[nH]c2n1 [GSK1392956A] | 96 | 41 | 100 | 100 | 100 | 97 | 95 | 79 | 57 | 49 | 100 | 100 | 80 | 80 | 100 | 2.4 | 100 | 100 | 93 | 86 |
| COc1cc(C=NNc2ncnc3c2cnn3-c2ccccc2)ccc1O [GW513184X] | 71 | 77 | 100 | 88 | 100 | 100 | 86 | 100 | 100 | 100 | 100 | 100 | 76 | 100 | 100 | 100 | 100 | 100 | 18 | 90 |
| COc1ccc2c(-c3ccnc(Nc4cccc(OC(F)(F)F)c4)n3)cnn2n1 [GW810372X] | 83 | 100 | 99 | 100 | 94 | 100 | 100 | 100 | 100 | 100 | 82 | 97 | 75 | 100 | 100 | 96 | 95 | 100 | 100 | 100 |
| CCc1ccc(Oc2nccc(-c3c(-c4ccc(F)cc4)ncn3C3CCNCC3)n2)cc1 [SB-242719] | 83 | 79 | 100 | 95 | 100 | 95 | 84 | 95 | 85 | 70 | 100 | 92 | 100 | 86 | 100 | 97 | 85 | 100 | 93 | 88 |
| COC(=O)Nc1nc2ccc(Oc3ccc(NC(=O)Nc4cc(C(F)(F)F)ccc4F)cc3)cc2s1.Cl [GW693917A] | 100 | 66 | 100 | 100 | 100 | 91 | 62 | 100 | 100 | 86 | 100 | 91 | 85 | 100 | 100 | 94 | 88 | 17 | 0.8 | 1 |
| COc1ccccc1-c1cc(/C=C2\C(=O)Nc3ncc(Br)cc32)cc(Br)c1O [GW442130X] | 89 | 80 | 100 | 100 | 86 | 100 | 100 | 83 | 100 | 100 | 100 | 100 | 90 | 100 | 96 | 100 | 100 | 100 | 100 | 91 |
| Cl.O=C(O[C@H]1CN[C@H](C#Cc2cc3ncnc(Nc4ccc5c(cnn5Cc5ccccc5)c4)c3s2)C1)N1CCOCC1 [GSK200398A] | 91 | 69 | 100 | 88 | 100 | 100 | 64 | 100 | 93 | 100 | 95 | 100 | 65 | 77 | 100 | 99 | 100 | 88 | 100 | 100 |
| NS(=O)(=O)c1ccc(N/N=C2\C(=O)Nc3ccc(-c4cnco4)cc32)cc1 [GW276655] | 76 | 60 | 75 | 100 | 100 | 54 | 81 | 100 | 94 | 100 | 68 | 57 | 54 | 100 | 100 | 79 | 100 | 100 | 59 | 60 |
| COc1cccc(-n2ncc3c(N/N=C/c4ccncc4)ncnc32)c1 [GW784752X] | 88 | 84 | 100 | 100 | 99 | 72 | 100 | 100 | 100 | 91 | 93 | 100 | 80 | 38 | 84 | 95 | 100 | 58 | 93 | 100 |
| COc1cc2ncnc(Nc3ccc4c(cnn4Cc4ccccc4)c3)c2cc1OC.Cl [GW282449A] | 100 | 100 | 100 | 64 | 100 | 100 | 100 | 100 | 100 | 98 | 93 | 100 | 89 | 100 | 100 | 100 | 100 | 100 | 90 | 100 |
| Cl.O=S1CCN(Cc2ccc(-c3ccc4ncnc(Nc5ccc(OCc6ccccc6)c(F)c5)c4c3)o2)CC1 [GW576924A] | 100 | 100 | 100 | 91 | 100 | 100 | 100 | 100 | 100 | 100 | 100 | 100 | 86 | 100 | 100 | 100 | 100 | 100 | 100 | 100 |
| CC(C)COC(=O)c1ccc2c(c1)/C(=C/Nc1ccc(S(N)(=O)=O)cc1)C(=O)N2 [GW416981X] | 83 | 64 | 100 | 100 | 100 | 100 | 100 | 100 | 100 | 61 | 100 | 54 | 65 | 100 | 96 | 100 | 95 | 100 | 83 | 43 |
| COc1ccc(COc2ccc(Cc3cnc(N)nc3N)cc2OC)cc1 [GW632580X] | 97 | 72 | 71 | 100 | 100 | 88 | 79 | 100 | 100 | 100 | 100 | 86 | 100 | 100 | 88 | 84 | 100 | 100 | 93 | 88 |
